# Measurements from PubChem BioAssay (Tox21).
# Values joined by “and” are separate entries in the source; they are usually repeats but may differ in a detail not shown here. Equal values may be shown once. Inconclusive results are not listed. A call without a number means that no potency is given here. Where a structure was tested more than once in an assay, its records may differ in their call. Active and inactive are the calls of the source. Unless noted, calls come from the whole dose curve; as a rule, active = well fitted curve in the direction sought with a large enough effect in the repeat runs; inconclusive = weak or mixed curves; inactive = no such curve, though single readings can be large; an effect the other way counts as inactive or inconclusive.
# Experiments:
# [1] = qHTS assay to identify small molecule agonists of H2AX (AID 1224845; active = well fitted activation curve with a large enough effect in the signal ratio in the repeat runs, not every such curve was filed as active; the % refers to the signal ratio; note: potency is the fitted concentration of half-maximal effect)
# How it was run: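 Phospho-H2AX Ser139 measured by HTRF (ex 320 nm; em 665 and 620 nm) after 24 hr antibody incubation. Compounds, 15 concentrations, 0.76% DMSO, were applied to CHO-K1 cells for 3hr at 37C before lysis.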
# [2] = qHTS assay to identify small molecule agonists of the hypoxia (HIF-1) signaling pathway (AID 1224846; active = well fitted activation curve with a large enough effect in the signal ratio in the repeat runs, not every such curve was filed as active; the % refers to the signal ratio)
# How it was run: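 HRE-bla ME-180 cells (beta-lactamase reporter under hypoxia response element) were plated at 2,000 cells/well in medium with 0.5% dialyzed FBS, rested 5 hrs, then given compounds in DMSO for 17 hrs at 37C, 5% CO2. Reporter induction was read with CCF4-AM FRET substrate.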
# [3] = qHTS assay to identify small molecule agonists of H2AX - cell viability counter screen (AID 1224847; calls by dose curve; note: nearly all actives have a fitted effect of over 30% in size; note: potency is the fitted concentration of half-maximal effect)
# How it was run: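 For this counter screen, overnight-attached CHO-K1 cells received test compounds (15 concentrations, 0.76% DMSO final); 3 hr later at 37C, CellTiter-Glo reagent was added and luminescence recorded after 30 min at room temperature.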
# [4] = qHTS RealTime-Glo MT Cell Viability Assay in HepG2 cells - 24 hour (AID 1224867); note: nearly all actives have a fitted effect of over 50% in size
# How it was run: (§1)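 Cell number in HepG2 cultures estimated from NanoLuc luminescence generated by metabolic reduction of a prosubstrate by living cells. The homogeneous, nonlytic format allowed repeated reads at 0, 8, 16, 24, 32 and 40 h of compound exposure.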
# [5] = qHTS RealTime-Glo MT Cell Viability Assay in HEK293 cells - 32 hour (AID 1224868); note: nearly all actives have a fitted effect of over 50% in size; note: potency is the fitted concentration of half-maximal effect
# How it was run: (§2)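 Homogeneous bioluminescent viability format in HEK293 cells (600 cells/well). Following 5 h at 37 C/5% CO2, 23 nL compound was pintooled; the signal was measured repeatedly during 40 h incubation.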
# [6] = A CellTox Green Cytotoxicity Assay to monitor cytotoxicity in HEK293 cells - 0 hour (AID 1224869); note: nearly all actives have a fitted effect of over 50% in size; note: potency is the fitted concentration of half-maximal effect
# How it was run: (§3)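 HEK293 cells premixed with CellTox Green dye were seeded at 600 cells/well and left 5 h at 37 C/5% CO2 before pin transfer of 23 nL compound in DMSO. Fluorescence from dye bound to dead-cell DNA was read during 40 h treatment.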
# [7] = qHTS RealTime-Glo MT Cell Viability Assay in HepG2 cells - 40 hour (AID 1224870); note: nearly all actives have a fitted effect of over 50% in size
# How it was run: (§4)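 Real-time viability: cells seeded at 600 per well together with NanoLuc and cell-permeant prosubstrate, compounds added after 5 h incubation. Luminescence tracked at 0, 8, 16, 24, 32 and 40 h of exposure.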
# [8] = A CellTox Green Cytotoxicity Assay to monitor cytotoxicity in HEK293 cells - 40 hour (AID 1224871); note: nearly all actives have a fitted effect of over 45% in size; note: potency is the fitted concentration of half-maximal effect
# How it was run: as §3
# [9] = qHTS RealTime-Glo MT Cell Viability Assay in HEK293 cells - 16 hour (AID 1224872); note: nearly all actives have a fitted effect of over 50% in size; note: potency is the fitted concentration of half-maximal effect
# How it was run: as §2
# [10] = qHTS RealTime-Glo MT Cell Viability Assay in HepG2 cells - 8 hour (AID 1224873); note: nearly all actives have a fitted effect of over 55% in size; note: potency is the fitted concentration of half-maximal effect
# How it was run: as §4
# [11] = qHTS RealTime-Glo MT Cell Viability Assay in HEK293 cells - 40 hour (AID 1224874); settings: RealTime-Glo luminescence; max response: stronger effect = lower value; note: nearly all actives have a fitted effect of over 50% in size; note: potency is the fitted concentration of half-maximal effect
# How it was run: (§5)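 HEK293 cells mixed with RealTime-Glo reagents (NanoLuc plus cell-permeant prosubstrate) at 600 cells/well, preincubated 5 h at 37 C/5% CO2, then given 23 nL compound in DMSO. Nonlytic luminescence from viable cells was read at 0, 8, 16, 24, 32 and 40 h.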
# [12] = A CellTox Green Cytotoxicity Assay to monitor cytotoxicity in HEK293 cells - 24 hour (AID 1224875); note: nearly all actives have a fitted effect of over 45% in size; note: potency is the fitted concentration of half-maximal effect
# How it was run: as §3
# [13] = A CellTox Green Cytotoxicity Assay to monitor cytotoxicity in HepG2 cells - 16 hour (AID 1224876); note: nearly all actives have a fitted effect of over 45% in size; note: potency is the fitted concentration of half-maximal effect
# How it was run: (§6)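 HepG2 cells were seeded together with the CellTox Green dye at 600 cells/well, left 5 h at 37 C/5% CO2, then given compounds in DMSO. Fluorescence from dye bound to dead-cell DNA was read repeatedly over 40 h of treatment at 37 C.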
# [14] = A CellTox Green Cytotoxicity Assay to monitor cytotoxicity in HepG2 cells - 24 hour (AID 1224878); note: nearly all actives have a fitted effect of over 45% in size; note: potency is the fitted concentration of half-maximal effect
# How it was run: as §6
# [15] = A CellTox Green Cytotoxicity Assay to monitor cytotoxicity in HepG2 cells - 40 hour (AID 1224879); note: nearly all actives have a fitted effect of over 40% in size; note: potency is the fitted concentration of half-maximal effect
# How it was run: as §6
# [16] = qHTS RealTime-Glo MT Cell Viability Assay in HEK293 cells - 0 hour (AID 1224880)
# How it was run: as §5
# [17] = A CellTox Green Cytotoxicity Assay to monitor cytotoxicity in HEK293 cells - 32 hour (AID 1224881); note: nearly all actives have a fitted effect of over 40% in size; note: potency is the fitted concentration of half-maximal effect
# How it was run: as §3
# [18] = qHTS RealTime-Glo MT Cell Viability Assay in HepG2 cells - 32 hour (AID 1224877); note: nearly all actives have a fitted effect of over 55% in size
# How it was run: as §1
# [19] = qHTS assay to identify small molecule antagonists of the estrogen related receptor (ERR) signaling pathway from Tox21 library (AID 1224848); note: nearly all actives have a fitted effect of over 50% in size; note: potency is the fitted concentration of half-maximal effect
# How it was run: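 Reading was by luminescence 30 min after ONE-Glo addition. Before that, ERR cells at 2,000 per well had rested 6 h at 37 C/5% CO2 and then received pin-tooled compounds in DMSO for 18 h at 37 C.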
# [20] = qHTS assay to identify small molecule agonists of the estrogen related receptor (ERR) signaling pathway from Tox21 library (AID 1224849; calls by dose curve; note: nearly all actives have a fitted effect of over 15% in size); settings: ERR reporter cell line, ONE-Glo luciferase, 18 h
# How it was run: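 ERR reporter cell line (NTP) seeded, rested 6 h at 37 C/5% CO2, then pinned with Tox21 compounds in DMSO. After 18 h at 37 C, ONE-Glo luciferase luminescence was read following 30 min at room temperature.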
compound,measurement,setting,value
CSc1cnc(C)cn1,Potency,[1],inactive
same,Potency,[2],inactive
same,Potency,[3],inactive
same,Potency,[4],inactive
same,Potency,[5],inactive
same,Potency,[6],56.4 µM (active)
same,Potency,[7],inactive
same,Potency,[8],89.4 µM (active)
same,Potency,[9],inactive
same,Potency,[10],inactive
same,max response,[11],7.94% (inactive)
same,Potency,[12],89.4 µM (active)
same,Potency,[13],89.4 µM (active)
same,Potency,[14],63.3 µM (active)
same,Potency,[15],63.3 µM (active)
same,Potency,[16],inactive
same,Potency,[17],89.4 µM (active)
C/C=C1/C(=O)C[C@H]2[C@@H]3CCC4=CC(=O)CC[C@]4(C)[C@H]3CC[C@]12C,Potency,[1],inactive
same,Potency,[2],inactive
same,Potency,[3],inactive
same,Potency,[5],48.8 µM (active)
same,Potency,[6],inactive
same,Potency,[7],inactive
same,Potency,[9],43.5 µM (active)
same,Potency,[11],48.8 µM (active)
same,Potency,[12],inactive
same,Potency,[18],inactive
same,Potency,[15],43.5 µM (active)
same,Potency,[17],inactive
COc1ccc(C(=O)/C(Br)=C\C(=O)O)cc1,Potency,[1],31.8 µM (active)
same,Potency,[2],inactive
same,Potency,[19],inactive
same,Potency,[5],38.9 µM (active)
same,Potency,[6],inactive
same,Potency,[8],24.5 µM (active)
same,Potency,[9],38.9 µM (active)
same,Potency,[10],inactive
same,Potency,[11],34.7 µM (active)
same,Potency,[12],34.7 µM (active)
same,Potency,[15],13.8 µM (active)
same,Potency,[16],inactive
same,Potency,[17],30.9 µM (active)
Oc1ccc(Cl)cc1Sc1cc(Cl)ccc1O,Potency,[1],inactive
same,Potency,[3],35.7 µM (active)
same,Potency,[19],10.8 µM (active) and 11.9 µM (active)
same,"activity change, positive = activation",[20]; at 42.5 µM (top of the series),-51.1% (inactive)
same,"activity change, positive = activation",[20]; at 92.4 µM (top of the series),-52% (inactive)
same,Potency,[5],19.5 µM (active) and 23.9 µM (active)
same,Potency,[6],inactive
same,Potency,[8],38.8 µM (active) and inactive
same,Potency,[9],21.8 µM (active)
same,Potency,[11],19.5 µM (active) and 23.9 µM (active)
same,Potency,[13],inactive
same,Potency,[14],43.6 µM (active)
same,Potency,[15],48.9 µM (active) and 26.8 µM (active)
same,Potency,[16],inactive
same,Potency,[17],43.6 µM (active) and inactive
CCN(C(=O)N(CC)c1ccccc1)c1ccccc1,Potency,[1],inactive
same,Potency,[2],inactive
same,"activity change, positive = activation",[20]; at 92.4 µM (top of the series) unless noted,-25.8% (inactive)
same,Potency,[4],inactive
same,Potency,[6],inactive
same,Potency,[7],inactive
same,Potency,[10],inactive
same,Potency,[12],inactive
same,Potency,[13],inactive
same,Potency,[18],inactive
same,Potency,[14],inactive
same,Potency,[15],inactive
same,Potency,[16],inactive
same,Potency,[17],inactive
NC(=NCCCCCCN=C(N)/N=C(\N)Nc1ccc(Cl)cc1)/N=C(\N)Nc1ccc(Cl)cc1,Potency,[1],inactive
same,Potency,[2],inactive
same,Potency,[5],8.67 µM (active) [middle of 5 runs]
same,Potency,[6],inactive
same,Potency,[8],15.8 µM (active) [middle of 4 runs]
same,Potency,[9],19.8 µM (active) [middle of 4 runs]
same,Potency,[10],48.7 µM (active) and 44.4 µM (active) and inactive
same,Potency,[11],6.88 µM (active) [middle of 5 runs]
same,Potency,[12],24.4 µM (active) [middle of 4 runs]
same,Potency,[13],19.8 µM (active) [middle of 4 runs]
same,Potency,[14],21.8 µM (active) [middle of 4 runs]
same,Potency,[16],inactive
same,Potency,[17],19.4 µM (active) [middle of 4 runs]
NNC(=O)c1cccc(C(=O)NN)c1,Potency,[1],inactive
same,Potency,[2],inactive
same,Potency,[4],inactive
same,Potency,[5],inactive
same,Potency,[6],inactive
same,Potency,[7],inactive
same,Potency,[8],inactive
same,Potency,[9],inactive
same,Potency,[10],inactive
same,max response,[11],-2.8% (inactive)
same,Potency,[12],inactive
same,Potency,[13],inactive
same,Potency,[18],inactive
same,Potency,[14],inactive
same,Potency,[15],inactive
same,Potency,[16],inactive
same,Potency,[17],inactive
